ChEMBL document CHEMBL1961873, “Compounds: GSK PKIS; Assays: Nanosyn kinase panel” (2012)

What was measured:
[1] = biological target: Ribosomal protein S6 kinase alpha-6 (Homo sapiens) (UniProt Q9UK32); details: at 1 µM;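 also: each value is a mean inhibition of RSK4 from a GSK PKIS panel screen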
[2] = biological target: T1, Serine/threonine-protein kinase Sgk1 (Homo sapiens) (UniProt O00141); details: at 0.1 µM
T1 sequence (whole entry): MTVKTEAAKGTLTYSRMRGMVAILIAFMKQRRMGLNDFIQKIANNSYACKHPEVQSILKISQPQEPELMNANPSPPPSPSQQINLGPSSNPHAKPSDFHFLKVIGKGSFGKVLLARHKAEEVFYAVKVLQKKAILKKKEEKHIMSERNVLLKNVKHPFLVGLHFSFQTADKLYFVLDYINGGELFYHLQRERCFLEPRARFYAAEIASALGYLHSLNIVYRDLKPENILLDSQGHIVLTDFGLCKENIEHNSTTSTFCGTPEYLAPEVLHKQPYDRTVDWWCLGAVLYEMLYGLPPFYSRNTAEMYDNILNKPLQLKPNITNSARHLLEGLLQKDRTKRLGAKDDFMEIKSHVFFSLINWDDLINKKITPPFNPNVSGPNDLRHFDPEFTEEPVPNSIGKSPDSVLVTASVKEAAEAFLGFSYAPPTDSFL

[3] = biological target: T1, Serine/threonine-protein kinase Sgk1 (Homo sapiens); details: at 1 µM
[4] = biological target: T2, Serine/threonine-protein kinase Sgk2 (Homo sapiens) (UniProt Q9HBY8); details: at 0.1 µM
T2 sequence (whole entry): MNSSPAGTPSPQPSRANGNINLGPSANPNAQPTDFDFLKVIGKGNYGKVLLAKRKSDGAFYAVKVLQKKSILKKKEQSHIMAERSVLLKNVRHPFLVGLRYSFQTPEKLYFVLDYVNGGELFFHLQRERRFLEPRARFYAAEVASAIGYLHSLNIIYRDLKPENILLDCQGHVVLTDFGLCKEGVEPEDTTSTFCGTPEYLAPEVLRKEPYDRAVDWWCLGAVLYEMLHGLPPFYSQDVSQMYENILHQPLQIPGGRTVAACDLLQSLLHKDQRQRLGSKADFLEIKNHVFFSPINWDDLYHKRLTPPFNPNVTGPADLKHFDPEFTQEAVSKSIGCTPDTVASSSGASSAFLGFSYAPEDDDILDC

[5] = biological target: T2, Serine/threonine-protein kinase Sgk2 (Homo sapiens); details: at 1 µM
[6] = biological target: T3, Serine/threonine-protein kinase Sgk3 (Homo sapiens) (UniProt Q96BR1); details: at 0.1 µM
T3 sequence (whole entry): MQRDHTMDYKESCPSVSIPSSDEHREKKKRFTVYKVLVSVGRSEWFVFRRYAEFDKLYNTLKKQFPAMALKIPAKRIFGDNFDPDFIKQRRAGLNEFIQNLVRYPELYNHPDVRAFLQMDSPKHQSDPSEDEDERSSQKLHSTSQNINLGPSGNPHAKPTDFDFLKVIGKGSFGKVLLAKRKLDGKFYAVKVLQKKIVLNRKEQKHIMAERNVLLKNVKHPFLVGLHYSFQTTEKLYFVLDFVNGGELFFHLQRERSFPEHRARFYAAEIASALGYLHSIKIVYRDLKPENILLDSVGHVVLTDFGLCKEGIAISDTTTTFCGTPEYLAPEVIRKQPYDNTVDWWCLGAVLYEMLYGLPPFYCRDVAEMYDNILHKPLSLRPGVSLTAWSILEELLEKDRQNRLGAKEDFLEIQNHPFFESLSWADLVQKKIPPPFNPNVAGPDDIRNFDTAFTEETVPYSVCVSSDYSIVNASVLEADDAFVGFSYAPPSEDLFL

[7] = biological target: T3, Serine/threonine-protein kinase Sgk3 (Homo sapiens); details: at 1 µM
[8] = biological target: 5'-AMP-activated protein kinase catalytic subunit alpha-1 (Homo sapiens) (UniProt Q13131); details: at 0.1 µM
Chain of 5'-AMP-activated protein kinase catalytic subunit alpha-1 (Homo sapiens) (Q13131 whole entry, looked up): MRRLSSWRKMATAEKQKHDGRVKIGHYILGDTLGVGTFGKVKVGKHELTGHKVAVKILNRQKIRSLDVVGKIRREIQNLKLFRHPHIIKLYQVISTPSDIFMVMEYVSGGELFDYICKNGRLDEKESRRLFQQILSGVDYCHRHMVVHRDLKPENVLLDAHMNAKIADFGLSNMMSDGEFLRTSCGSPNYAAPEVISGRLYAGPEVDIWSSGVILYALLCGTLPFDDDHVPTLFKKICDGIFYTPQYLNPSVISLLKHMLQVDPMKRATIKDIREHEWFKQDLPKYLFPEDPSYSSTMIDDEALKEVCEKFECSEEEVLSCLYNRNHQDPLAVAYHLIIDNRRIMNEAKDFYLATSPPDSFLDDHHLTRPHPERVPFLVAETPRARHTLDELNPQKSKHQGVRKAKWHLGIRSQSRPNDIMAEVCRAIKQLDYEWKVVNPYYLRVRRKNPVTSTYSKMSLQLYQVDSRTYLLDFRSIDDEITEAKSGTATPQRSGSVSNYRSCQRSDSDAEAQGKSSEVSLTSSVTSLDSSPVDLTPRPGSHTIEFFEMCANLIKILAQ

[9] = biological target: 5'-AMP-activated protein kinase catalytic subunit alpha-1 (Homo sapiens) (UniProt Q13131); details: at 1 µM
[10] = biological target: 5'-AMP-activated protein kinase catalytic subunit alpha-2 (Homo sapiens) (UniProt P54646); details: at 0.1 µM
Chain of 5'-AMP-activated protein kinase catalytic subunit alpha-2 (Homo sapiens) (P54646 whole entry, looked up): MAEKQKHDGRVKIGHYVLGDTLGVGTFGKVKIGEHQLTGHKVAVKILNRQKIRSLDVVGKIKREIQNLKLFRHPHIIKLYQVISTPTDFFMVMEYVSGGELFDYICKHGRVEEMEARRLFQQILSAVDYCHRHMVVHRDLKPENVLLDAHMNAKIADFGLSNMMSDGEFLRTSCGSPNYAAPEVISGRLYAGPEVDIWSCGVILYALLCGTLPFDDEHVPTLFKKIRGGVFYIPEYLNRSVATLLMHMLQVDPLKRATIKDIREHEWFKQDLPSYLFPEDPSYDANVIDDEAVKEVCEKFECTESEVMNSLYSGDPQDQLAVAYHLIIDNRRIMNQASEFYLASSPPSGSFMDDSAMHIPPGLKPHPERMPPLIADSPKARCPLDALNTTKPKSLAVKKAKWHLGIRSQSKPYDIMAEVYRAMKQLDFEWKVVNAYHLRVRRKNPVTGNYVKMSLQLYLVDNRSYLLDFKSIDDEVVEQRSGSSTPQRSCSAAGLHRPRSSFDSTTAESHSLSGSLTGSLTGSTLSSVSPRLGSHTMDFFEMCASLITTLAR

[11] = biological target: 5'-AMP-activated protein kinase catalytic subunit alpha-2 (Homo sapiens) (UniProt P54646); details: at 1 µM
[12] = biological target: T4, NUAK family SNF1-like kinase 1 (Homo sapiens) (UniProt O60285); details: at 0.1 µM
T4 sequence (whole entry): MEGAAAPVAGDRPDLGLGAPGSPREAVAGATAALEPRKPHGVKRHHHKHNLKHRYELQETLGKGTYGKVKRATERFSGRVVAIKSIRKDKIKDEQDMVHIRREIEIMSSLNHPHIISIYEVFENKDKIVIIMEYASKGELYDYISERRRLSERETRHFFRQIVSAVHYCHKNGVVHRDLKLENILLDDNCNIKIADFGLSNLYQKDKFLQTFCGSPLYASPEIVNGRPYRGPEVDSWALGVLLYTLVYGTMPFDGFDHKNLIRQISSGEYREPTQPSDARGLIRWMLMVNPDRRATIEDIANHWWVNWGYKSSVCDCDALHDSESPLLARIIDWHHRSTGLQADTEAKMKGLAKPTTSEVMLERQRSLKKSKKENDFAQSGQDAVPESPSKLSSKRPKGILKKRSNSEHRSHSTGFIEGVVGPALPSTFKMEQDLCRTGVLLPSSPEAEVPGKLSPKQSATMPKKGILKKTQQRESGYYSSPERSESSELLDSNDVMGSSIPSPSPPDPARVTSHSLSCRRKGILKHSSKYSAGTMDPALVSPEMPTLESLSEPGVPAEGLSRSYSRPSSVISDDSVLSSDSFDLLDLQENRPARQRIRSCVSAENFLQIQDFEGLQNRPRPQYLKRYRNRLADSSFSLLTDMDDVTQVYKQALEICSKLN

[13] = biological target: T4, NUAK family SNF1-like kinase 1 (Homo sapiens); details: at 1 µM
[14] = biological target: T5, Serine/threonine-protein kinase BRSK1 (Homo sapiens) (UniProt Q8TDC3); details: at 0.1 µM
T5 sequence (whole entry): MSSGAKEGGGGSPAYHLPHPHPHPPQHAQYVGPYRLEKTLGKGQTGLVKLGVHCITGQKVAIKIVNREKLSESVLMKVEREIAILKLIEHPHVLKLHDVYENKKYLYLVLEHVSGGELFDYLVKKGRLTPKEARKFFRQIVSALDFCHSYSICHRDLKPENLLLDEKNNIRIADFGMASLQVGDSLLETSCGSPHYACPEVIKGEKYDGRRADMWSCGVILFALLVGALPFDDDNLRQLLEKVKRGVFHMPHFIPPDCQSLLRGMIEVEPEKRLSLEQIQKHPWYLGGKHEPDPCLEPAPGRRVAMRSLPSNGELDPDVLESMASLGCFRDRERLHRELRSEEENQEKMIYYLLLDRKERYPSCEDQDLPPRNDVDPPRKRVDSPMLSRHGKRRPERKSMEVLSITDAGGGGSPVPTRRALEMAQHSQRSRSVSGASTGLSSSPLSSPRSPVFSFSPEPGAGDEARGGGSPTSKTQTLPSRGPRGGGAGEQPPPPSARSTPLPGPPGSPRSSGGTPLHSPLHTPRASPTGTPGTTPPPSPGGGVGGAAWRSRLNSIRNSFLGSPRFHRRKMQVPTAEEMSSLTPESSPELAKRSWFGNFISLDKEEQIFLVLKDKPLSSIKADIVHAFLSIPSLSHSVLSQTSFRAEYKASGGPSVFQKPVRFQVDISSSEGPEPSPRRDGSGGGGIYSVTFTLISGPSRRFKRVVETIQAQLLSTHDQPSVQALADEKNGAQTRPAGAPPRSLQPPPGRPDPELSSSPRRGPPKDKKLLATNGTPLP

[15] = biological target: T5, Serine/threonine-protein kinase BRSK1 (Homo sapiens); details: at 1 µM
[16] = biological target: T6, Serine/threonine-protein kinase BRSK2 (Homo sapiens) (UniProt Q8IWQ3); details: at 0.1 µM
T6 sequence (whole entry): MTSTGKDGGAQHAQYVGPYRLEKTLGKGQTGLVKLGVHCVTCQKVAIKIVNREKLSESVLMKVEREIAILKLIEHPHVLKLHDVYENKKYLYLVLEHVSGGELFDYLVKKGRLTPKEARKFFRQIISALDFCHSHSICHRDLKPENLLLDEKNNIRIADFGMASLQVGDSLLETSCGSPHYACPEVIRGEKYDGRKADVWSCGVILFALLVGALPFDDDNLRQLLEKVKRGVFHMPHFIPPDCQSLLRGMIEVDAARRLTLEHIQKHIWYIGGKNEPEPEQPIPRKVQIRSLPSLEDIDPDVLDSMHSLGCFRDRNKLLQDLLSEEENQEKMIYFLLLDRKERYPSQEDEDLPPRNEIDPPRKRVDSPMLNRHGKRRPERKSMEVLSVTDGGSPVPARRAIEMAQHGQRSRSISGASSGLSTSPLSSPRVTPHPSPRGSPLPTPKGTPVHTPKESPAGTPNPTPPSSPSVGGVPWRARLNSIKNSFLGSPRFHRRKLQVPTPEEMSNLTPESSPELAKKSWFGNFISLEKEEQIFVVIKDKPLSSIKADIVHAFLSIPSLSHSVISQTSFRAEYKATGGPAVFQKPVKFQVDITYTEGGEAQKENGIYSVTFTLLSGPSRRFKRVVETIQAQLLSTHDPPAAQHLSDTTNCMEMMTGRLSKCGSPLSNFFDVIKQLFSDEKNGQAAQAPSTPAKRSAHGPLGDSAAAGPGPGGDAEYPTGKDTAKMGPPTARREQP

[17] = biological target: T6, Serine/threonine-protein kinase BRSK2 (Homo sapiens); details: at 1 µM
[18] = biological target: Calcium/calmodulin-dependent protein kinase type 1D (Homo sapiens) (UniProt Q8IU85); details: at 0.1 µM
Chain of Calcium/calmodulin-dependent protein kinase type 1D (Homo sapiens) (Q8IU85 whole entry, looked up): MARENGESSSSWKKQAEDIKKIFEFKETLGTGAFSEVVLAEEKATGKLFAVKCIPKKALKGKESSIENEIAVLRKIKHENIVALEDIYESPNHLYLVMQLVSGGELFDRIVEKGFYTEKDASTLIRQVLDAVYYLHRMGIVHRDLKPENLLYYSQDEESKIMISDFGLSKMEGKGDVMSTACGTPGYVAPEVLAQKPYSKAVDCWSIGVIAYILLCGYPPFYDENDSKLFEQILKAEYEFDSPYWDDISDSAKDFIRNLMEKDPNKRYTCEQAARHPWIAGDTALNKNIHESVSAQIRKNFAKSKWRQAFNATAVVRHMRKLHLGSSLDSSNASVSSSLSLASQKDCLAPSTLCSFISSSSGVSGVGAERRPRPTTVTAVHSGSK

[19] = biological target: Calcium/calmodulin-dependent protein kinase type 1D (Homo sapiens) (UniProt Q8IU85); details: at 1 µM
[20] = biological target: Calcium/calmodulin-dependent protein kinase type II subunit alpha (Homo sapiens) (UniProt Q9UQM7); details: at 0.1 µM;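 also: reported values are averages (mean inhibition of CAMK2A)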
Chain of Calcium/calmodulin-dependent protein kinase type II subunit alpha (Homo sapiens) (Q9UQM7 whole entry): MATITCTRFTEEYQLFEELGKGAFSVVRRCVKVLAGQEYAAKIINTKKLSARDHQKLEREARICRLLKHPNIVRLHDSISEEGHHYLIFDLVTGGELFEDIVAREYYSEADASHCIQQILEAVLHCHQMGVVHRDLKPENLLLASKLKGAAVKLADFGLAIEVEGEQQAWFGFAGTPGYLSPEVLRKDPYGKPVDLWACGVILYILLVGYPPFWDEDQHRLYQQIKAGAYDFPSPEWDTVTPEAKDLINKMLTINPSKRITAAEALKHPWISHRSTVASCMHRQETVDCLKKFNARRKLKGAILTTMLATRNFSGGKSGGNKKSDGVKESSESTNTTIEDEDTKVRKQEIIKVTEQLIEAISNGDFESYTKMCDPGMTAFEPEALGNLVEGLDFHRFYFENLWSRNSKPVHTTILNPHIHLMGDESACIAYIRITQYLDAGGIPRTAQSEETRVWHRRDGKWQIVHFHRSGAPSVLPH

Chain of Ribosomal protein S6 kinase alpha-6 (Homo sapiens) (Q9UK32 whole entry): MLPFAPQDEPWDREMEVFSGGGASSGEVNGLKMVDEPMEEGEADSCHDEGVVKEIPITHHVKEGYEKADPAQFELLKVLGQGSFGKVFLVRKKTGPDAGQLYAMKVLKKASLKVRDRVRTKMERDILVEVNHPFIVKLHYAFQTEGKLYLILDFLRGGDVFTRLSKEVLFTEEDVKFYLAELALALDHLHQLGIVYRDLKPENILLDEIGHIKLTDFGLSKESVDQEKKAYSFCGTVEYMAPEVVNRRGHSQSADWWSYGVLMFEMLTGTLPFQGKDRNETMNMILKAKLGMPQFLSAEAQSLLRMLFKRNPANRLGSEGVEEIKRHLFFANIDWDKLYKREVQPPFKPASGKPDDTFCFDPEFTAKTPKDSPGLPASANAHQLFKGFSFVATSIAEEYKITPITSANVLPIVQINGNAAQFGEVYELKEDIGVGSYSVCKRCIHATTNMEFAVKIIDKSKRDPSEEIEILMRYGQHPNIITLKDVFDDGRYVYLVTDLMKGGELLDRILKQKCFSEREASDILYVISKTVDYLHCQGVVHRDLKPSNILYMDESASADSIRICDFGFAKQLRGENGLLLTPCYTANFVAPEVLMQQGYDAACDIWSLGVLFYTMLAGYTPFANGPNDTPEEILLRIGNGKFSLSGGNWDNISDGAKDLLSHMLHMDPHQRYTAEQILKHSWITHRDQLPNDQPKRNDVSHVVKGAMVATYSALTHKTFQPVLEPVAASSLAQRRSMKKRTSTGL

Compound | inhibition [1] [%] | inhibition [2] [%] | inhibition [3] [%] | inhibition [4] [%] | inhibition [5] [%] | inhibition [6] [%] | inhibition [7] [%] | inhibition [8] [%] | inhibition [9] [%] | inhibition [10] [%] | inhibition [11] [%] | inhibition [12] [%] | inhibition [13] [%] | inhibition [14] [%] | inhibition [15] [%] | inhibition [16] [%] | inhibition [17] [%] | inhibition [18] [%] | inhibition [19] [%] | inhibition [20] [%]
N#Cc1cccc(Nc2ncc(-c3ccccc3)o2)c1 | -0.13 | 2.75 | 7.53 | 1.9 | -1.67 | 2.18 | 5.3 | 1.1 | 1.53 | -0.83 | 1.61 | 0.75 | 7.37 | -1.88 | 1.82 | 0.65 | 5 | -1.6 | -1.52 | 1.87
CS(=O)(=O)CCNCc1ccoc1-c1ccc2ncnc(Nc3ccc(OCc4ccccc4)cc3)c2c1 | -0.72 | 2.02 | 1.39 | 2.28 | -3.3 | 5.61 | 1.1 | -0.71 | -0.55 | 0.46 | 1.14 | 2.3 | 2.12 | -0.34 | -0.87 | 0.28 | 1.27 | -0.18 | -0.02 | -0.63
NS(=O)(=O)c1cccc(N/C=C2\C(=O)Nc3ccccc32)c1 | 22.4 | 6.58 | 26.9 | 4.31 | 11.5 | 6 | 5.21 | 3.31 | 12 | 4.65 | 11.2 | 5.37 | 35.8 | 4.66 | 17.9 | 5.23 | 26 | 0.94 | 3.7 | 3.94
COc1ccccc1-c1cc(/C=C2\C(=O)Nc3ncc(Br)cc32)cc(Br)c1O | 2.05 | 4.47 | 5.53 | 3.23 | 2.58 | 4.46 | 0.16 | 4.85 | 9.85 | 5.58 | 7.88 | 4.1 | 6.09 | 4.73 | 5.82 | 5.97 | 4.72 | 0.1 | 1.73 | 4.16
CS(=O)(=O)CCNCc1ccc(-c2ccc3ncnc(Nc4ccc(OCc5ccccc5)cc4)c3c2)o1 | 1.11 | 5.01 | 2.28 | 2.02 | 1.93 | 3.54 | 1.87 | 2.94 | 3.44 | 2.07 | 4.61 | -0.27 | 1.06 | 1.11 | 1.23 | 2.82 | 4.33 | 0.33 | 1.27 | 2.27
COc1ccc(-c2nn3ncccc3c2-c2ccnc(Nc3ccc(F)c(F)c3)n2)cc1 | 1.98 | 3.06 | 9.35 | 5.4 | 7.74 | 5.09 | 6.1 | 5.22 | 9.36 | 2.91 | 6.49 | 3.92 | 5.51 | 3.95 | 7.79 | 5.66 | 7.14 | -0.12 | 1.91 | 3.21
COc1cc(N2CCN(C(C)C)CC2)ccc1Nc1nc(Nc2cccc(F)c2C(=O)O)c2cc[nH]c2n1 | 13 | 0.41 | 5.92 | 0.2 | 3.35 | 3.6 | 4.41 | 3.98 | 5.67 | 0.48 | 2.95 | 5.3 | 5.91 | -0.39 | 0.33 | 1.72 | 3.39 | -0.23 | 4.47 | 3.99
CN1CCC(n2cnc(-c3ccc(F)cc3)c2-c2ccnc(NCCO)n2)CC1 | 1.96 | 3.61 | 6.71 | 0.04 | 5.93 | 5.14 | 3.95 | 2.98 | 6.22 | 1.25 | 3.88 | 1.51 | 0.83 | 1.04 | 3.71 | 2.24 | 6.29 | -1.1 | -1.38 | 8.05
COc1cccc(Nc2nccc(-c3cnn4ncccc34)n2)c1 | 4.34 | 1.84 | 9.81 | 7.46 | 6.98 | -0.45 | 2.03 | 2.19 | 10.9 | -3.44 | 7.99 | 52.8 | 71 | 0.63 | 6.67 | 0.75 | 10.4 | -0.48 | 4.71 | 4.77
